Assay [1] relates to Human papillomavirus type 1a protein E7 (residues 44-93). Kind of assay: HPV1a E7 fragment binders on microarrays, primary screen, biochemical, small-molecule microarray, residues 44-93, 635 nm fluorescence (AID 1108).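 Note: E7 fragment applied at 1 µg/mL in TBST for 1 h at 4 C; score combines spot fluorescence with its signal to noise ratio.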 The settings on record: small-molecule microarray binding, fluorescence 635 nm; higher = more signal.
A short description of assay [2]: modulators of HCV replicon luciferase signal, primary screen, HCV replication inhibitor project, Huh7 cells, luciferase reporter (AID 1109).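 Note: huh7 hepatoma cells harbouring a luciferase neomycin HCV replicon reporter; luciferase luminescence as measure of HCV replicon replication; test concentration not given here.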 The settings on record: 48 h, higher = more signal. On the technique in general: A replicon is a self-replicating genome or part of one, used to study replication in cells.
Assay [3] concerns the target Left-right determination factor 2 (Homo sapiens) (UniProt O00292). The experiment in a line: LEFTY2 binders on small-molecule microarrays, primary screen, biochemical, small-molecule microarray, 635 nm fluorescence scan (AID 1110). The settings on record: LEFTY2 binding, higher = more signal.
Assay [4] has as its target Calmodulin-1 (Homo sapiens) (UniProt P0DP23). The experiment in a line: CALM1 binders on microarrays, EGTA buffer, profiling panel, biochemical, small-molecule microarray, Cy5-labelled CALM1 (AID 1111).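 Note: labelled calmodulin applied in Tris saline Tween buffer holding calcium plus EGTA and DTT.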 To be noted: Cy5-CALM1 binding fluorescence, higher = more signal.
For assay [5] the target is unchanged. Kind of assay: calcium-bound CALM1 binders on microarrays, profiling panel, artefact control for SMM control-protein annotation, biochemical, small-molecule microarray, Cy5-labelled CALM1, plus calcium (AID 1112).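 Note: score merges spot fluorescence with signal to noise from triplicate slides.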 The settings on record: Cy5-CALM1 binding fluorescence, higher = more signal.
The nature of assay [6]: small-molecule microarray binders of probe aWnt5a, primary screen, biochemical, biotinylated probe, 635/667 nm fluorescence (AID 1113).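 Note: score merges 667 nm fluorescence intensity with signal-to-noise per printed feature.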 The settings on record: higher = more signal.
A short description of assay [7]: small-molecule microarray binders of probe aShh, primary screen, biochemical, biotinylated probe, 635/667 nm fluorescence (AID 1114).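 Note: probe is biotin-labelled aShh protein from a stem cell growth factor screen; measures binding of labelled protein to compounds printed on the slide; score merges feature fluorescence at 667 nm with signal-to-noise.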 To be noted: higher = more signal.
Assay [8] in a line: small-molecule microarray binders of probe aNog, primary screen, biochemical, biotinylated probe, 635/667 nm fluorescence (AID 1115).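 Note: probe is biotinylated aNog protein used at 0.15 µg/mL for 1 h at 4 C; z-score combines 667 nm fluorescence of each spot with its signal to noise.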 The settings on record: higher = more signal.
The target in assay [9] is Torsin-1A-interacting protein 1 (Homo sapiens) (UniProt Q5JTV8). Kind of assay: LAP1 binders from COS7 cell lysate, primary screen, small-molecule microarray, 635/667 nm fluorescence (AID 1116). The settings on record: COS7-hLAP1 lysate binding, 635 nm fluorescence, higher = more signal.
For assay [10], the target named is Alpha-bungarotoxin (Bungarus multicinctus) (UniProt P60615). Kind of assay: alpha-bungarotoxin binders on microarray, profiling panel, artefact control for SMM control protein annotation, biochemical, small-molecule microarray, Alexa647 label, 635/667 nm fluorescence (AID 1117). To be noted: alpha-BTX-A647 binding fluorescence, higher = more signal.
Chain of Alpha-bungarotoxin (Bungarus multicinctus) (P60615 whole entry, looked up): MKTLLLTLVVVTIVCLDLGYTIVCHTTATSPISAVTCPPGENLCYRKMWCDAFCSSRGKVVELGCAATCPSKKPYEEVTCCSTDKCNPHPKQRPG

Chain of Left-right determination factor 2 (Homo sapiens) (O00292 whole entry, looked up): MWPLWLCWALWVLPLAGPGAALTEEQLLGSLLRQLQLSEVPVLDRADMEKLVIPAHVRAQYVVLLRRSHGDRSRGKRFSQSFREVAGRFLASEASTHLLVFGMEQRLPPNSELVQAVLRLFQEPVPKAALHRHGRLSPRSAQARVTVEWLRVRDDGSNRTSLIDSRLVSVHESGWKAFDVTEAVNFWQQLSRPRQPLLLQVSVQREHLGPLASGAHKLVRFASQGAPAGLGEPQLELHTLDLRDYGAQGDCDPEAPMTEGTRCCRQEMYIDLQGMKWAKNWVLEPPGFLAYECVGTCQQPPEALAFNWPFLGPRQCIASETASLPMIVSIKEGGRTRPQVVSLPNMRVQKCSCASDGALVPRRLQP
Chain of Torsin-1A-interacting protein 1 (Homo sapiens) (Q5JTV8 whole entry, looked up): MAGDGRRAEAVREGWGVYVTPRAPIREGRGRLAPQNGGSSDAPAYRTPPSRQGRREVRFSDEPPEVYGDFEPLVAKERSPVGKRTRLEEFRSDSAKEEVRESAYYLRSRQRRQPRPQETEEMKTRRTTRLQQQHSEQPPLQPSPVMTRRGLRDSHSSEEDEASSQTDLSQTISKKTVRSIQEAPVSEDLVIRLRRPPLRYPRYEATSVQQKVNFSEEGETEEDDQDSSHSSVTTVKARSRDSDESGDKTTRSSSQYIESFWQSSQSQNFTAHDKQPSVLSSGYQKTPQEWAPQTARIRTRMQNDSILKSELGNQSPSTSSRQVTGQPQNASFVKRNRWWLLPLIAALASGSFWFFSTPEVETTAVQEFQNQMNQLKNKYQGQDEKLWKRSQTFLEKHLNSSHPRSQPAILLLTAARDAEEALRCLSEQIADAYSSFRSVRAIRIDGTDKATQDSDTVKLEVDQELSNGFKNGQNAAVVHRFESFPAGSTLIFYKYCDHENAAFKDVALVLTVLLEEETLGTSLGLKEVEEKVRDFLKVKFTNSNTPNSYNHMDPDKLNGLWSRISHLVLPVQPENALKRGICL

On to `CCCCN1CC=CC23O[C@@H]4/C=C\CCC(C)OC(=O)C4[C@H]2C(=O)N(CCCO)[C@@H]3C1=O` (stereo not given in full), for which the composite z-score in assay [1] was -0.169; in assay [3], -0.949; in [4] it was -0.0083; in assay [5] it was 0.458; in assay [6] it was -0.252; in assay [7], 0.535. The composite z-score in [8] was -0.362; in [9], -0.318; in assay [10], -0.566. This molecule also had a z-score in [2] of -0.398.

For `[N-]=[N+]=Nc1ccccc1[C@H]1OC(c2ccc(OCCCO)cc2)=N[C@@]1(Cc1ccccc1)C(=O)NCCN1CCOCC1`, the composite z-score in [1] turned out to be 0.632; in assay [3] it was 0.331; in assay [4], 2.07; in assay [5], 0.469; in assay [6], 0.248; in assay [7] it was 0.171. Further, the composite z-score in assay [8] is -0.61; in [9] it was 0.998; in [10] it was 1.8. This molecule also yielded a z-score in assay [2] of -1.85.

For `C=CCN1C(=O)[C@]2(CCS(=O)(=O)c3ccccc3)N=C(c3ccc(OCCCO)cc3)O[C@@H]2c2ccccc21`, the composite z-score is 1.29 in assay [1]; 0.59 in [3]; 2.17 in [4]; -0.493 in [5]; -0.0268 in [6]; 0.365 in assay [7]. Moreover, the composite z-score in [8] stood at 0.033; in assay [9], 1.68; in assay [10], 1.2. In assay [2], this molecule returned a z-score of -2.68.

Consider `CCOC(=O)C[C@H]1[C@H](OC(=O)Cc2ccc3c(c2)OCO3)[C@@H](NC(=O)C2CCCCC2)c2cc(OCCCO)ccc2N1C(=O)c1ccccc1`, for which the composite z-score is 0.232 in assay [1]; -0.684 in assay [3]; 0.379 in [4]; 0.389 in assay [5]; -0.1 in assay [6]; -0.147 in [7]. Besides, the results for the composite z-score in assay [8], in assay [9] and in assay [10] were -0.272, 0.653 and 0.262, respectively. The z-score in [2] was -0.509.

Take `Cc1ccc(S[C@]2(C(=O)NCC(F)(F)F)CC(=O)N(Cc3cc(C(F)(F)F)cc(C(F)(F)F)c3)[C@@H]2c2ccc(CO)cc2I)cc1`: the composite z-score in assay [1] is -0.886; in assay [3] it was -0.868; in [4], -0.364; in [5] it was 0.0808; in assay [6] it was -0.231; in [7], -0.0035. Also, the composite z-score in [8] is -0.426; in assay [9], -0.152; in assay [10], -0.379. The molecule also showed a z-score in assay [2] of -0.964.

Turning to `Cc1ccc(S[C@]2(C(=O)NCC(F)(F)F)CC(=O)N(Cc3cc(C(F)(F)F)cc(C(F)(F)F)c3)[C@@H]2c2ccc(CO)cc2)cc1`, the composite z-score in assay [1] is -0.109; in assay [3], -0.968; in [4], -0.392; in assay [5] it was 0.159; in [6] it was -0.25; in assay [7] it was -0.356. Moreover, the composite z-score in assay [8] was 0.162; in assay [9], -0.851; in assay [10], -0.633. In [2], this molecule showed a z-score of -0.099.

For `COc1cc2c(cc1O)C(C1CC1)N(C)CC2` (stereo not given), the composite z-score in assay [1] was -1.01; in assay [3] it was -0.893; in assay [4], -1.01; in [5], -0.193; in [6], -0.0101; in [7], -0.24. The composite z-score in assay [8] is -0.139; in [9], -0.431; in assay [10], -1.72. In assay [2], this molecule yielded a z-score of -0.817.

Consider `O=C1O[C@@H](c2ccccc2)[C@@H](c2ccccc2)N2[C@@H](c3ccc(O)cc3)[C@]3(C(=O)Nc4ccc(C#CCCO)cc43)[C@@H](C(=O)N3CCN(c4ncccn4)CC3)[C@H]12`, for which the composite z-score in [1] is 0.99; in assay [3], 0.787; in assay [4], -0.587; in assay [5], -0.948; in assay [6] it was -0.512; in assay [7], -0.232. Moreover, the values for the composite z-score in assay [8], in [9] and in assay [10] were 0.498, 0.255 and 0.101, respectively. Further, in [2], the z-score was -0.671.

In the case of `COc1ccc([Si](C)(C)[C@@H]2[C@@H](CCO)O[C@]3(C(=O)N(Cc4ccccc4)c4ccc(N5C(=O)c6cccc7cccc5c67)cc43)[C@H]2C)cc1`, the composite z-score is -0.432 in assay [1]; -0.558 in assay [3]; 0.991 in [4]; 0.836 in assay [5]; -0.251 in [6]; -0.237 in [7]. The composite z-score in assay [8] was 0.2; in assay [9] it was -0.697; in [10] it was 0.0366. In assay [2], the z-score is -4.17.

On to `CCCN1C(=O)[C@]2(Cc3ccccc31)N=C(c1ccc(OCCCO)cc1)O[C@@H]2c1ccccc1`, for which the composite z-score is 1.42 in assay [1]; -0.148 in assay [3]; 1.98 in assay [4]; -0.317 in assay [5]; 0.0427 in [6]; 1.17 in assay [7]. For the same molecule, the composite z-score was found to be 0.401 in [8], 0.414 in assay [9] and 1.28 in [10]. The same molecule displayed a z-score in [2] of -3.29.

As for `CO[C@H]1O[C@H](CO)[C@@H](OC(=O)Nc2ccc3c(c2)OCO3)[C@H](OC(=O)Nc2ccc3c(c2)OCO3)[C@@H]1OC(=O)Nc1ccc2c(c1)OCO2`, the composite z-score in [1] is 1.49; in assay [3] it was 0.472; in assay [4] it was 1.88; in assay [5], -0.745; in [6] it was 0.0618; in [7], 0.313. The composite z-score in assay [8] was determined as 0.909; in assay [9], 1.25; in [10] it was 1.7. Moreover, in assay [2], the z-score amounted to 0.158.

With `CC(C)[Si](C#C[Si](C(C)C)(C(C)C)C(C)C)(O[C@H](c1ccccc1)c1cn(Cc2ccccc2)nn1)C(C)C`, the composite z-score was 1.06 in assay [1]; 0.637 in assay [3]; 0.192 in assay [4]; -0.774 in assay [5]; -0.0794 in assay [6]; -0.0769 in assay [7]. Besides, the composite z-score turned out to be 0.256 in [8], 0.352 in assay [9] and 0.717 in [10]. The z-score in [2] was -0.0298.

With `COC(=O)[C@@]1(Cc2ccc(OC)cc2)[C@H]2c3cc(C(=O)N(C)C)n(Cc4ccc(C)o4)c3C[C@H]2CN1C(=O)c1ccccc1`, the composite z-score is 1.42 in assay [1]; -0.466 in assay [3]; 0.372 in assay [4]; -0.223 in assay [5]; 0.091 in assay [6]; 0.596 in assay [7]. Also, the figures for the composite z-score in [8], in [9] and in assay [10] were 0.243, 1.27 and 0.41, respectively. For the same molecule, in assay [2], the z-score is -2.04.

The values are drawn from PubChem BioAssay.
